Cardio protect – cardioprotection against H2O2-induced cell death, primary screen, uHTS, H9c2 cells, ATPLite luminescence. AID 588492, 2011. H9c2 cardiomyocytes, H2O2 injury protection, 2 h. protection from H2O2 cell death, % at 20 µM. 360,000 compounds, 0.63% hits;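 active means compounds giving at least 50% protection of heart cells from peroxide-induced death in the single-dose screen, raw or plate-pattern-corrected value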;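 further: 0% = DMSO wells with peroxide and 100% = DMSO wells without peroxide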
UBC9 SUMO inh – inhibitors of in vitro SUMOylation cascade, primary screen, biochemical, HTRF, uHTS; SUMO-conjugating enzyme UBC9 (Homo sapiens), P63279; HTRF SUMOylation assay, SAE1/SAE2 + UBC9; inhibition, % at 35 µM; 290,000 compounds, 0.36% hits; AID 2006, 2009; in the data active means inhibition above about 50%, passing the limit was not always enough; inconclusive means no clear call, values can overlap the other calls
Target sequence (P63279 whole entry, looked up): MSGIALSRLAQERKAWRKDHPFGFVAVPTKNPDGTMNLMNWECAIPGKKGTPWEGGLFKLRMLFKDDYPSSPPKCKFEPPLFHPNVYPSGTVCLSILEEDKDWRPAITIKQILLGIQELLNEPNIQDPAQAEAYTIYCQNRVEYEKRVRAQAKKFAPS
ALR inh – inhibitors of human ALR sulfhydryl oxidase, primary screen, biochemical, H2O2 detection, HRP-luminol luminescence, single point. FAD-linked sulfhydryl oxidase ALR (Homo sapiens), P55789. inhibition, % (no concentration beside the values). 290,000 compounds, 3.8% hits. purified ALR, DTT oxidation;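 active means mean replicate inhibition above about 79%, with every replicate also reaching it, limit read from the data; inconclusive means only one of the two criteria met; inactive means mean below limit and not every replicate reaching it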
Target sequence (P55789 whole entry, looked up): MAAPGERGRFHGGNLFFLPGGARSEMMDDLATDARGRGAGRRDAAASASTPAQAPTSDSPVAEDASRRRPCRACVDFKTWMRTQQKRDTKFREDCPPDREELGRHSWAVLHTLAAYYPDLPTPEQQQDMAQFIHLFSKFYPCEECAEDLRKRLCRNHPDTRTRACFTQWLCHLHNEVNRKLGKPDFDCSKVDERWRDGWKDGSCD
NTR1 agonist – agonists of human NTR1, primary screen, imaging, U2OS cells, beta-arrestin-GFP, high content. Neurotensin receptor type 1 (Homo sapiens), P30989. NTR1-U2OS beta-arrestin-GFP spot imaging, agonist mode. activation, % at 20 µM. 330,000 compounds, 0.17% hits;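 active means activation at or above 40% of the spot to cytoplasm intensity ratio, with at least 20 cells analyzed; inconclusive means wells under 20 cells, flagged as cytotoxic or low count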;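 further: 0% = DMSO without peptide and 100% = 100 nM NTR1 peptide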
The depositor's hits bear a star; u = inconclusive; x = no result shown. Hits are enriched below; roughly 3.9% of the tested compounds scored in any of these assays.

SMILES | Cardio protect | UBC9 SUMO inh | ALR inh | NTR1 agonist
CC12CCC(C(=O)Nc3ccncc3)(CC1O)C2(C)C (stereo not given) | 6 | 20 | -22 | 0
COc1cc(-c2nc(-c3ccc(-c4ccccc4)nc3OC)no2)cc(OC)c1OC | x | 14 | x | x
CCOC(=O)CCC(NC(=O)CCCCC(=O)NC(CCC(=O)OCC)C(=O)OCC)C(=O)OCC (stereo not given) | 0 | 4 | -21 | 1
O=c1cnnc(SCc2ccc([N+](=O)[O-])cc2)[nH]1 | 16 | -6 | 100* | -2
OC(COCc1ccccc1)Cn1cnc2ccccc21 (stereo not given) | -3 | -18 | -5 | 1
C=CCN1C(=O)/C(=c2\sc3nc(=O)c(Cc4ccccc4Cl)nn3c2=O)c2ccccc21 | -4 | 9 | 96* | 0
COc1ccc(C(=O)NCCn2ccc3ccccc32)cc1OC | 5 | -6 | 0 | 2
COc1cc(/C=N\NC(=O)c2ccc(-c3ccccc3)cc2)cc(OC)c1O | 10 | -4 | 96* | 2
CCN(C(=O)C(C)Sc1nnc(-c2ccncc2)n1C)C1CCCCC1 (stereo not given) | 2 | x | -8 | -2
O=S1(=O)C[C@@H](O)[C@@H](Nc2ccc(Cl)cc2)C1 | 6 | 15 | 98* | 3
CCC(=O)NC(c1cccs1)c1cc([N+](=O)[O-])c2cccnc2c1OC (stereo not given) | 16 | x | x | x
CCN(CC)C(=O)c1ccc2c3c(cccc13)C(=O)N(CCc1ccc(OC)c(OC)c1)C2=O | 71* | 8 | x | 4
CCOc1ccc(C(C(=O)NCC2CCCO2)N(Cc2cccs2)C(=O)c2snc(C(N)=O)c2N)cc1 (stereo not given) | 68* | 8 | 3 | 4
Cc1nn(C)c(C(=O)Sc2cccc(Cl)c2)c1[N+](=O)[O-] | -8 | 13 | 98* | 4
CCc1nc2c(OCC(=O)C(C)(C)C)cccn2c1N(C)C(=O)Nc1ccccc1OC | 4 | x | x | x
CN(C)c1ccc(/C=N/NC(=O)c2ccc(CN3C(=O)c4cccc5cccc3c45)cc2)cc1 | x | 11 | x | 4
S=c1[nH]c(-c2ccc(Cl)cc2)cs1 | -7 | 8 | 97* | 6
COc1ccc(C(=O)Nc2ccc(S(=O)(=O)NC(C)=O)cc2)cc1[N+](=O)[O-] | -4 | 19 | 99* | 0
O=C(CCn1cnnn1)Nc1ccc(Cl)c(Cl)c1 | 3 | -7 | x | 1
CC(=O)Nc1ccc(S(=O)(=O)Nc2nc3ccccc3nc2Nc2ccc(O)c(C(=O)O)c2)cc1 | -2 | 1 | 99* | -1
Cc1ccc(CNCc2cc3c(C(C)(C)C)nn(-c4ccccc4)c3[nH]c2=O)cc1 | 58* | 2 | -2 | 17
CCCCCOc1ccc(C(=O)NCCC(=O)NCCCC(=O)OCC)cc1 | -7 | -4 | -7 | -1
C=CCn1c(Cc2c[nH]c3ccccc23)nnc1SCC(=O)NCc1ccccc1 | 6 | -19 | 2 | -1
CCc1nnc(NC(=O)CSc2sc3c(O)cc(=O)[nH]c3c2C#N)s1 | 3 | 34 | 98* | 0
CSCc1ccc(C(=O)NC(C)c2cnn(-c3ccccn3)c2C)o1 (stereo not given) | -1 | 6 | 90* | 0
SMILES | Cardio protect | UBC9 SUMO inh | ALR inh | NTR1 agonist
O=C(NCc1cccnc1)C12CC3CC(CC(Cl)(C3)C1)C2 | -1 | -6 | -7 | 1
COc1ccc(/C=C2\SC(=Nc3ccccc3OC)NC2=O)cc1 | -8 | -1 | 8 | -1
COc1ccccc1Nc1nc(-c2c(C)[nH]c3ccccc23)cs1 | -12 | -3 | -2 | x
Cc1nc2cc(NC(=O)c3ccco3)ccc2n1C | -10 | 1 | 0 | 0
COc1cc(-c2cc(=O)c3ccc(O)cc3o2)cc(OC)c1OC | 3 | x | x | x
Cc1cc(C)c(C#N)c(Nc2ccccc2C)n1 | 4 | 6 | -19 | 2
CCc1c(C)nc(N2CCN(c3cccc(OC)c3)CC2)[nH]c1=O | 0 | 16 | 98* | 3
Cc1ccc(C(C[N+](=O)[O-])c2c(C)[nH]n(-c3ccccc3)c2=O)cc1 (stereo not given) | 7 | 71* | 4 | 19
Cn1c(Cc2ccccc2)nnc1SCC(=O)NCCc1ccccc1 | -8 | -2 | -6 | 2
CCn1cc(C(=O)NC(=S)Nc2ccccc2Br)cn1 | -6 | -4 | 30 | 0
COc1ccc(CC(=O)NNC(=O)CSc2nnc(C)n2-c2ccccc2)cc1 | -3 | 3 | 3 | -2
